Bioassay records: PubChem, Buhrlage Lab, Dana-Farber Cancer Institute and Novartis Institutes for BioMedical Research (Cambridge, Mass)
This is a sample that favours compounds with a hit; in the whole collection about 1.2% have one here.
UCHL1 inh = blocks human UCHL1 ubiquitin-rhodamine cleavage; AID 1645859; purified UCHL1, Ub-rhodamine cleavage fluorescence; hit rate 0.2% among 47,000; inhibition, % at 20 µM
Target sequence (P09936 whole entry, looked up): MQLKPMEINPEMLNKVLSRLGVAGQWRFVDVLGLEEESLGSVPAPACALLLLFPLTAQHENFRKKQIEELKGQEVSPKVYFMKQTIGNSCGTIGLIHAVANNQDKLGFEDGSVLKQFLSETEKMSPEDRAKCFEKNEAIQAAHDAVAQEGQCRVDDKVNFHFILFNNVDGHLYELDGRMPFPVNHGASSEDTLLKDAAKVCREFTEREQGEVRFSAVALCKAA
USP7 block = inhibitors of human USP7 deubiquitinase. Q93009. purified USP7, Ub-rhodamine cleavage fluorescence. AID 1645854. inhibition, % at 20 µM. hit rate 0.3% among 47,000
USP10 block = blocks human USP10 ubiquitin-rhodamine cleavage; purified USP10, Ub-rhodamine fluorescence, 60 min; AID 1645856; Q14694; inhibition, % at 20 µM; hit rate 1.1% among 47,000
* = called active by the depositor; x = not tested or not shown. No stated cut-off is given here; in the data, active means inhibition above about 30%; inactive means the rest.

SMILES	UCHL1 inh	USP7 block	USP10 block
O=C(Nc1ccccc1)c1sccc1Oc1ccc([N+](=O)[O-])c(C(F)(F)F)c1	5	-4	8
Cc1ccc(NS(=O)(=O)c2cccc(C(=O)NC3CCN(Cc4ccccc4)CC3)c2)c(C)c1	7	2	0
COC1=CC(=O)c2c(O)c3c(c(C)c2C1=O)C[C@@]1(O)[C@H](O[C@H]2CC[C@H](O[C@H]4C[C@@](C)(O)[C@H](OC(=O)c5c(C)ccc(C)c5O)[C@H](C)O4)[C@@H](C)O2)C(=O)C(C(C)=O)=C(O)[C@@]1(O)C3=O	58*	55*	-6
CC1=CC2=NC(=O)/C(=C\c3cn(CCOc4ccccc4)c4ccccc34)C(=N)N2O1	-47	-33	-1
O=c1c(O)c(-c2ccc(O)c(O)c2)oc2cc(O)cc(O)c12	34*	-8	17
Cc1ccc(CNC(=O)Cn2c(N3CCCCC3)nc(C)cc2=O)cc1	0	-2	3
Cc1ccccc1[C@H]1C[C@@H](O)[C@@H](O)[C@@H]1NC(=O)c1cccc(C#N)c1	0	-122	5
Cc1cc(C(=O)N2CCCCC2)c2c(=O)n(Cc3ccc4nonc4c3)c(=O)n(C)c2n1	-2	-22	-4
CCC(C)N1CNc2c(c(=O)[nH]c(=O)n2Cc2ccco2)C1 (stereo unspecified)	29	12	31*
Cc1cccc(NC(=O)COC(=O)c2sc3cc(F)ccc3c2Cl)c1	2	6	6
CCOC(=O)c1cccc(NC(=O)c2ccc(S(=O)(=O)N3CCN(C)CC3)cc2)c1	2	7	-2
CCOC(=O)c1ccc(S(=O)(=O)N2CCC(C(=O)OC(C)C(=O)Nc3cccc([N+](=O)[O-])c3)CC2)cc1 (stereo unspecified)	5	4	23
CC(=O)c1ccc(NC(=O)Cn2nc(-c3ccccc3)cc(NC(=O)C(C)C)c2=O)cc1	1	3	-3
COc1cc(CO)cc2c1C(=O)c1c(O)cc(O)cc1C2=O	3	5	3
COc1ccc(NC(=O)CC(=O)c2ccc([N+](=O)[O-])cc2)cc1S(=O)(=O)Nc1ccc(Cl)cc1	4	18	49*
COc1cc(OC)c2c(=O)cc(-c3ccccc3)oc2c1	1	-19	-4
O=C(O)c1cn(Cc2ccc(F)cc2)c(=O)c2ccccc12	-5	-7	0
O=c1c(-c2ccc(O)cc2)coc2cc(O)cc(O)c12	-2	2	2
O=C(Cn1cnc2sc(-c3ccccc3)cc2c1=O)N(Cc1ccccc1F)C1CC1	0	4	5
CN1C(=O)COc2cc(-c3noc(C(=O)NCc4ccc(F)cc4)n3)ccc21	4	9	55*
COc1cc2c(=O)n(CCC(=O)NC3CCCC3)c(=O)n(CC(=O)Nc3cccc(Cl)c3)c2cc1OC	7	-7	31*
O=S(=O)(Nc1cccc(S(=O)(=O)N2CCCCC2)c1)c1ccc2c(c1)OCCCO2	2	4	3
Cc1ccc(-n2c(=O)c3ccc(C(=O)NCc4ccco4)cc3n(CC(=O)NCCC3=CCCCC3)c2=O)cc1	-1	3	45*
CC(C)C(NS(=O)(=O)c1ccc2c(c1)OCCO2)C(=O)OCC(=O)Nc1ccc2c(c1)CCC2 (stereo unspecified)	4	3	7
COC(=O)c1ccc2c(=O)n(CCCCCC(=O)N3CCN(c4ccccn4)CC3)c(=O)[nH]c2c1	-5	-3	-1
SMILES	UCHL1 inh	USP7 block	USP10 block
COC(=O)c1ccccc1NC(=O)Cn1c(=O)n(Cc2ccc(C(=O)NCc3ccco3)cc2)c(=O)c2ccccc21	10	14	32*
CC1CCN(S(=O)(=O)NCc2cccc(S(N)(=O)=O)c2)CC1	1	2	-1
O=C(Nc1cc(S(=O)(=O)Nc2ccc(Cl)cc2)ccc1O)c1cc2c(s1)CCC2	33*	60*	70*
Cn1c(=O)c(C(=O)Nc2ccc(Br)cc2F)nc2ccccc21	-1	15	23
Cc1ccc2c(c1)c(=O)c(C(=O)c1ccccc1)cn2CC(=O)Nc1ccc2c(c1)OCO2	-1	23	31*
COc1ccc(NC(=O)Cn2cc(C(=O)c3ccccc3)c(=O)c3cc(Cl)ccc32)cc1OC	6	7	33*
CC(C)=CCc1c2c(c3occ(-c4ccc(O)cc4)c(=O)c3c1O)C=CC(C)(C)O2	10	2	30
COc1ccc(NS(=O)(=O)c2cccc(NC(=O)CCC(=O)c3ccc(Cl)cc3)c2)cc1	6	-1	15
COc1ccc(CCNc2cc3n(c(=O)n2)CCc2cc(OC)c(OC)cc2-3)cc1OC	1	0	-4
CCOC(=O)c1ccc(NC(=O)COc2cccc3c2CCN(CC)C3=O)cc1	0	7	2
COc1cccc(C2=Nc3cc(C)c(C)cc3NC(=O)C2)c1	1	-1	10
O=C(Cn1c(CNC(=O)c2ccccc2)nc2ccccc21)Nc1ccc(F)cc1	1	18	44*
CCc1c(Cl)c(O)c(Cl)c(O)c1C(=O)O[C@H]1C(C)O[C@@H](OC/C2=C\C=C\CC(O)/C(C)=C/C(CC)C(O[C@@H]3OC(C)(C)[C@H](O)C(OC(=O)C(C)C)[C@@H]3O)/C(C)=C/C(C)=C/CC(C(C)O)OC2=O)[C@@H](OC)C1O (stereo partly specified)	0	2	15
Cc1ccc2c(c1)c(=O)c(C(=O)c1ccccc1)cn2CC(=O)Nc1ccc(C)c(Cl)c1	5	18	15
CC(NC(=O)c1ccccc1)c1nc2ccccc2n1CC(=O)Nc1ccc(OC(F)(F)F)cc1 (stereo unspecified)	4	9	14
O=C(CCCn1c(=O)c2ccccc2n(CC(=O)NCc2ccccc2Cl)c1=O)NCc1ccc2c(c1)OCO2	6	27	57*
O=C(Nc1cc(S(=O)(=O)N2CCCCC2)ccc1N1CCCCC1)C1COc2ccccc2O1 (stereo unspecified)	-3	-2	-12
CC(C)CC(=O)Nc1cc(F)c2nc(N3CCOCC3)ccc2c1	5	-6	-8
CC(C)c1ccc(NC(=O)COC(=O)c2ccc(NS(=O)(=O)c3ccc4c(c3)OCCO4)cc2)cc1	4	17	51*
O=C(Cn1c(=O)n(CCCC(=O)NC2CCCC2)c(=O)c2cc(Cl)ccc21)Nc1cccc(F)c1	-2	-16	4
Cc1nnc(NC(=O)C2CCN(c3ccc(S(N)(=O)=O)cc3[N+](=O)[O-])CC2)o1	36*	43*	62*
O=C(C(c1ccccc1)c1ccccc1)N1CCC(c2nc3c(nnn3Cc3c(F)cccc3Cl)c(=O)[nH]2)CC1	7	4	27
CCN1CCN(C(=O)CCCN(c2ccccc2)S(C)(=O)=O)CC1	1	2	2
CCc1ccc(-c2nc(SCC(=O)Nc3ccc4[nH]c(=O)[nH]c4c3)n[nH]2)cc1	-2	2	8
CCC(=O)Nc1nc2cc(NS(=O)(=O)c3ccc(C)cc3)ccc2s1	4	-7	9
COc1ccc(-c2ocnc2C(=O)Nc2ccccc2F)cc1OC	6	5	0
CCCC[C@@H](C)/C=C(C)/C=C(\C)C(=O)NC1=C[C@](O)(/C=C/C=C/C=C/C(=O)NC2=C(O)CCC2=O)[C@@H]2O[C@@H]2C1=O	34*	26	6
CCOc1ccc(NC(=O)CSC2=NC3(CCCC3)Nc3ccccc32)cc1	1	0	0
